Sampled rows, rich in hits. Any-hit rate of the full collection: about 9.6%.
Insulin prom inh = TRM-6 insulin promoter activity inhibition; TRM-6 cells (human fetal islet line), insulin promoter-eGFP reporter, imaging; reporter expression induced with tamoxifen; inhibition, % at 2 µM; actives 0.9% (n = 130,000); AID 1273;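 active = inhibition above the mean plus 3 SD, with well images judged a real hit on visual review, cut at about 60% in these data, passing the limit was not always enough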
Autophagy HCS = modulators of autophagy. calls only at 10 µM (by protocol). AID 463193. actives 0.98% (n = 190,000). MEF GFP-LC3 puncta imaging; test concentration mostly 10 µM;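 active = percentage of spot-positive cells more than 3 SD above its plate mean, without a fluorescence outlier flag or 80% toxicity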;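 also: spot-positive cell cutoff set from DMSO-treated cells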
Insulin prom up = MIN6 insulin promoter up-regulation | actives 0.3% (n = 190,000) | z-score at 5 µM | AID 1625 | MIN6 insulin promoter-GFP reporter, high-content imaging; active compounds read high;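 active = z-score above 3 at 5 µM with at least 500 cells counted in the well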
L major viab = Leishmania major promastigote growth inhibition. actives 9% (n = 200,000). AID 1063. Leishmania major promastigotes, resazurin fluorescence viability. inhibition, % at 10 µM; in the data active = inhibition above about 50%;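 also: promastigotes grown with compound for 44 hours at 28 °C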
PTEN del growth = growth suppressors of cells with PTEN tumor suppressor deletion; AID 827; viability, % at 10 µM; actives 1.2% (n = 140,000); HCT116 PTEN-null viability, CellTiter-Glo, 60 h; active compounds read low;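 active = viability at or below a set limit, 4 SD under the median of all tested compounds, cut at about 3.7% in these data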;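 also: PTEN knockout HCT116 line with beta catenin targeted HCT116 as companion control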
HCT116 bCat-KO = beta-catenin-lacking colon tumor cell growth suppression. viability, % at 10 µM. actives 1.5% (n = 140,000). HCT116 beta-catenin knockout viability, CellTiter-Glo, 60 h; active compounds read low;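 active = viability at or under a set limit, the compound median less 4 SD, cut at about 6% in these data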;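 also: 0% = Hyamine 1622 control at 20 µM and 100% = untreated cell control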
Starred values were filed as active, the others as inactive; i = inactive; / = no result given; + = active, no number.

SMILES	Insulin prom inh	Autophagy HCS	Insulin prom up	L major viab	PTEN del growth	HCT116 bCat-KO
CCC(=O)Nc1cccc2cccnc12	/	i	-0.22	-6	/	/
O=C(/C=C/c1ccc(Cl)cc1Cl)NCCSCc1ccccc1	9	i	/	-4	91	100
O=C(Nc1nnc(-c2ccco2)s1)C1CCN(S(=O)(=O)c2ccc(Cl)cc2)CC1	/	i	-0.37	15	53	62
CNS(=O)(=O)c1ccc(N2CCCC2)c([N+](=O)[O-])c1	/	i	0	-2	/	/
Oc1ccc(CN2CCc3ccccc3C2)c2cccnc12	14	i	-6.1	100*	1.7*	2.1*
CSc1ncccc1C(=O)Nc1nc2c(C)cccc2s1	-56	i	0.39	69*	87	90
CCC(C)c1ccc(OCCCCN2CCOCC2)cc1 (stereo unspecified)	/	i	-0.6	97*	86	87
CCN(CCO)Cc1cn[nH]c1-c1ccc(C)c(C)c1	/	i	-1.7	10	91	90
O=C(Nc1ccc2[nH]c(=O)[nH]c2c1)C(F)(F)F	/	i	0.41	-3	/	/
Cc1nc2c(=O)n(C)c(=O)n(C)c2nc1Cl	18	i	-0.6	100*	4	3.6*
CCN(CC)CC(O)COc1ccc2c(c1)c(C(C)=O)c(C)n2-c1ccccc1 (stereo unspecified)	19	i	-3	100*	40	47
Cc1ccc(/C=C/C(=O)NCc2ccccn2)o1	66*	i	-0.44	-4	96	95
Cc1ccc(-c2cc(C(=O)N/N=C/c3c(C)nn(-c4ccccc4)c3C)n[nH]2)s1	-146	i	0.04	58*	22	24
COc1ccc(-c2cc(C(F)(F)F)nc(S(=O)(=O)CCCC(=O)Nc3cc(C)on3)n2)cc1OC	/	i	-0.48	40	/	/
Cn1c(SCc2nc3ccccc3s2)nnc1-c1cccs1	-4	i	/	14	83	88
O=C(CSc1oc(-c2cccs2)nc1S(=O)(=O)c1ccccc1)NC1CCCCC1	0	i	1.7	98*	76	83
CC(C)(O)c1ccc2c(c1)CCC1C(C)(C(=O)O)CCCC21C (stereo unspecified)	/	/	-0.35	/	/	/
O=C(c1ccc(S(=O)(=O)NCc2ccco2)cc1)N1CCN(Cc2ccc3c(c2)OCO3)CC1	-13	i	0.2	88*	/	/
O=C(c1ccccc1)c1nccn1-c1ccc(Cl)nn1	/	/	-0.7	/	/	/
CCOC(=S)NC(=O)c1sc2ccccc2c1Cl	-10	i	-0.27	16	115	98
CC1(c2ccc([N+](=O)[O-])cc2)CC(C)(C)N(C(=O)c2ccccc2)c2ccccc21 (stereo unspecified)	-9	i	-4	11	73	74
Cc1ccc(C)c2nc(SCC(=O)Nc3ccc4c(c3)OCO4)c(C#N)cc12	/	/	-0.34	/	/	/
CCOC(=O)N1CCC(NC(=O)c2cc3cc4cc(OC)ccc4nc3o2)CC1	-21	i	-0.85	32	79	88
NC(=O)CSc1nnnn1-c1ccc(OC(F)(F)F)cc1	/	i	1	-5	98	102
Cc1ccc(S(=O)(=O)N(CC(=O)N2CCC(C(N)=O)CC2)c2cccc(C(F)(F)F)c2)cc1	3	i	/	-3	85	82
SMILES	Insulin prom inh	Autophagy HCS	Insulin prom up	L major viab	PTEN del growth	HCT116 bCat-KO
O=C1c2ccccc2-n2c1nc1ccccc1c2=O	/	i	1.4	100*	/	/
O=C(N/N=C/c1cccc(F)c1)c1c(O)c2ccccc2[nH]c1=O	/	i	-0.17	3	32	55
CCOC(=O)c1ccc(NC(=S)NCCCN2CCCCC2)cc1	3	i	-1.1	20	98	91
O=C(c1ccc(S(=O)(=O)N2CCCCCC2)cc1)N(c1ccccn1)C1CCCCC1	/	i	-0.24	56*	/	/
COc1ccc(-c2nnc(NC(=O)c3ccc(S(=O)(=O)N4CCCc5ccccc54)cc3)o2)cc1	/	i	-0.26	99*	15	14
CS(=O)(=O)N(CC(=O)N1CCN(c2ccccc2)CC1)c1cccc(Br)c1	/	i	-0.82	-8	93	97
CC1C(=O)CC(c2ccccc2)N(C)C1c1ccccc1 (stereo unspecified)	/	i	-0.1	2	69	67
